Measurements from the supplement of paper PMC6555819.

Experiments:
Test in all cases: PBM binding z-score (relative to random genomic background probes); higher = stronger binding; sequences stand for … in GC…GCGATTGACAGCGTAGAATGAAGG
[1] = tested on: FXR:RXRa (NR concentration 270 nM, RXRa partner concentration 90 nM)
Procedure, shortened: (§1)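 For binding z-scores, the reference was random background probes on custom Agilent 4×180K protein-binding microarrays. These arrays were incubated 1 h with ligand-free nuclear receptor dimers in PBS pH 7.4, 2% milk, 0.02% Triton X-100, 1 mM DTT, 0.2 mg/mL BSA and 0.4 mg/ml salmon testes DNA. Fluorescence was scanned after antibody detection of each partner (one per run) and regression-normalized.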

[2] = tested on: LXRa:RXRa (NR concentration 270 nM, RXRa partner concentration 90 nM)
Procedure, shortened: as §1

[3] = tested on: LXRa homodimer (NR concentration 270 nM)
Procedure, shortened: as §1

[4] = tested on: LXRb:RXRa (NR concentration 270 nM, RXRa partner concentration 90 nM)
Procedure, shortened: as §1

[5] = tested on: LXRb homodimer (NR concentration 270 nM)
Procedure, shortened: as §1

[6] = tested on: PPARa:RXRa (NR concentration 270 nM, RXRa partner concentration 90 nM)
Procedure, shortened: as §1

[7] = tested on: PPARg:RXRa (NR concentration 180 nM, RXRa partner concentration 90 nM)
Procedure, shortened: as §1

[8] = tested on: PPARg:RXRa 270nM:90nM, anti-RXR (NR concentration 270 nM, RXRa partner concentration 90 nM)
Procedure, shortened: as §1

[9] = tested on: PPARg:RXRa 30nM:10nM, anti-RXR (NR concentration 30 nM, RXRa partner concentration 10 nM)
Procedure, shortened: as §1

[10] = tested on: PPARg:RXRa 90nM:30nM, anti-RXR (NR concentration 90 nM, RXRa partner concentration 30 nM)
Procedure, shortened: as §1

[11] = tested on: PPARg:RXRa DBDmut IVT, anti-RXR (DBD mutation: RXRa K156A/R161A, NR concentration 270 nM, RXRa partner concentration 90 nM)
Procedure, shortened: as §1

[12] = tested on: PPARg:RXRa IVT, anti-PPARg (NR concentration 270 nM, RXRa partner concentration 90 nM)
Procedure, shortened: as §1

[13] = tested on: PPARg DBDmut:RXRa IVT, anti-PPARg (DBD mutation: PPARg1 K132A/R137A, NR concentration 270 nM, RXRa partner concentration 90 nM)
Procedure, shortened: as §1

[14] = tested on: PPARg DBDmut IVT, anti-PPARg (DBD mutation: PPARg1 K132A/R137A, NR concentration 270 nM)
Procedure, shortened: as §1

[15] = tested on: PPARg homodimer (NR concentration 180 nM)
Procedure, shortened: as §1

[16] = tested on: PXR:RXRa (NR concentration 270 nM, RXRa partner concentration 90 nM)
Procedure, shortened: as §1

[17] = tested on: PXR homodimer (NR concentration 270 nM)
Procedure, shortened: as §1

[18] = tested on: RARa:RXR (NR concentration 270 nM, RXRa partner concentration 90 nM)
Procedure, shortened: as §1

[19] = tested on: RARa homodimer (NR concentration 270 nM)
Procedure, shortened: as §1

[20] = tested on: RARb:RXRa (NR concentration 270 nM, RXRa partner concentration 90 nM)
Procedure, shortened: as §1

Row | Sequence | PBM binding z-score [1] | PBM binding z-score [2] | PBM binding z-score [3] | PBM binding z-score [4] | PBM binding z-score [5] | PBM binding z-score [6] | PBM binding z-score [7] | PBM binding z-score [8] | PBM binding z-score [9] | PBM binding z-score [10] | PBM binding z-score [11] | PBM binding z-score [12] | PBM binding z-score [13] | PBM binding z-score [14] | PBM binding z-score [15] | PBM binding z-score [16] | PBM binding z-score [17] | PBM binding z-score [18] | PBM binding z-score [19] | PBM binding z-score [20]
1 | AATACATGGTCATCGTAGGCCAGAGTACGCACAG | 0.0777 | 0.702 | 0.0647 | -0.141 | -0.0432 | 0.289 | 1.22 | 0.533 | 0.2 | 0.514 | 0.199 | 1.21 | 0.624 | 0.968 | -0.153 | 0.3 | -0.157 | 0.574 | 0.339 | 1.14
2 | CCTTACGGGTCACTCCTGGTTATAGCATCGGAGT | 4.24 | 5.52 | -0.0362 | 3.01 | 0.134 | 4.2 | 2.76 | 3.54 | 0.987 | 2.25 | 2.58 | 3.35 | 0.273 | -0.731 | 1.77 | 2.67 | 0.0261 | 3.18 | 0.288 | 3.55
3 | TGAATGAGGTTACAAGATCAGGGAACGTTGCAAA | 1.8 | 1.28 | -0.302 | 1.34 | -0.31 | 3.09 | 2.14 | 2.54 | 1.05 | 1.65 | 1.92 | 3.07 | 0.903 | 1 | 0.112 | 0.754 | -0.231 | 1.68 | 0.0919 | 1.73
4 | ATAATGAGGTTATTAAGATCAGGGAATTGCGGTC | 1.9 | 2.12 | 0.684 | 1.48 | 1.07 | 2.81 | 1.91 | 2.14 | 0.859 | 1.5 | 3.45 | 3.21 | 1.46 | 0.952 | 1.12 | 1.58 | 0.876 | 1.76 | 0.951 | 1.47
5 | TAGCCTAGGTCATGCGGGCCAGTGTAGTGTCGGC | 3.71 | 2.88 | -0.0482 | 1.38 | -0.348 | 3.17 | 1.5 | 2.27 | -0.122 | 1.26 | 1.76 | 2.75 | -0.395 | -0.723 | 0.153 | 1.23 | -0.733 | 1.69 | -1.29 | 3.72
6 | TCTGCTAGGTCAGTTGGTCTGCTAACGAGCTGCC | 0.643 | 0.261 | -0.897 | -0.119 | 0.334 | 0.9 | -0.466 | 1.02 | 0.751 | 1.14 | 2.62 | 2.53 | 0.337 | -0.177 | -0.432 | -0.155 | -1.02 | 0.136 | -1.16 | 3.25
7 | CCGACTGGGGCAAGGTTACCATTACGCACAGCCA | 0.0277 | 0.227 | -0.221 | 0.492 | -0.9 | 1.75 | 2.79 | 3.17 | 0.732 | 2.4 | 2.66 | 3.49 | -0.296 | -0.507 | 0.706 | 0.214 | -0.376 | 0.792 | 0.0733 | 1.56
